Among all 31,000 sequences or so, about 1,400 (4.5%) were called active. This is one part of a sample in which actives are shown more often than they occur.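 The calls were made as follows: active = median seed-adjusted z-score above 1 or below -1; inactive = the rest.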

The test is described as follows: Novel Modifiers of Survival Motor Neuron (SMN) Protein: Gene Identification via Genome-wide siRNA Screen.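 Also: luminescence tracks full-length SMN protein made from the SMN2 reporter.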 The following applies: HEK293T SMN2-luciferase reporter, siRNA knockdown, 72 h; actives lie on both sides. Put shortly:
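Steps: spot 1 pmol siRNA, add Lipofectamine RNAiMax in serum-free DMEM, seed HEK293T SMN2–luciferase reporter cells; incubate 72 h at 37 °C; add ONE-Glo; normalize luminescence to control siRNA, log10, MAD. Candidates: |MAD| > 1.0.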
GCAGAGAUCAGCAACGUGATT against KRT77: the median seed-adjusted z-score is -0.0863 (inactive). As to GCAGUUGGAGAGAUAAUAATT against VRK1, the median seed-adjusted z-score is -0.148 (inactive). For the sequence UCAACAUCGUCUACCAGGATT against SCNN1D, the median seed-adjusted z-score was -1.8 (active). With GGUUAAAAGUCGGUCCCAATT against SGCG, the median seed-adjusted z-score is 0.886 (inactive). Under ACGAGUACAUCAACGAGUATT against ABCA2 stands -1.18 (active).

GGCUAGUAGCUGAACUUCATT against DIMT1L: the median seed-adjusted z-score is 0.0156 (inactive). Turning to GAAUUGGAGAGGCAACAAATT against LMO7, the median seed-adjusted z-score was 0.417 (inactive).

Take GCAUCUACCGGAUCCUGAUTT against DDX49: the median seed-adjusted z-score was 0.0816 (inactive). Under AACCCUUUGUGGAACACCATT against PSMB4 stands -0.16 (inactive); under GCAACUUCCUAGAACUGUUTT against PCYT1B, 0.177 (inactive); under GCAAAGGCACUGAAUCGAATT against MAP4K5, -0.309 (inactive). Consider GCAUGGUCUUUCUACUUGUTT against TUBB2A, for which the median seed-adjusted z-score was 1.03 (active). Take GGCUUGAUGCUGGUACUUUTT against HACL1: the median seed-adjusted z-score was -0.0664 (inactive). For CCGUGUCCAGGAACCUAUATT against LPHN3, the median seed-adjusted z-score is -0.0576 (inactive).

As for AGGUCAAGCUUAGUGACAATT against ZDHHC8, the median seed-adjusted z-score was 0 (inactive). Next, GGAAGGAUCAAACUACAAATT against AATF: 0.182 (inactive). For GACAGUUUCCCUACAAGAATT against MAP2K7, the median seed-adjusted z-score was -0.772 (inactive).

Take GGCUUUGUCAGUUCCCAGATT against SPRR2B: the median seed-adjusted z-score is 0.388 (inactive). Next, GAGAAAUCGUGCUCAGUUATT against CNOT8: 0.375 (inactive). Consider GCUUUUCCCGGUCAGAUCATT against KLF12, for which the median seed-adjusted z-score was -0.0892 (inactive). For CAGCCAUGAUAAUAAAGCUTT against RARRES2, the median seed-adjusted z-score was -0.125 (inactive). Take GGAAAUAUGCGGCUACGGATT against NADSYN1: the median seed-adjusted z-score is 0.217 (inactive). In the case of CGAUAUCAAGUGCACCAAATT against CAD, the median seed-adjusted z-score was 2.37 (active). For the sequence CAUGCGGUCUUAGAAAUGATT against HNRPUL1, the median seed-adjusted z-score was -0.047 (inactive). As for GGACAAGAACGGAAUUUCATT against SCLY, the median seed-adjusted z-score was 0.00396 (inactive). On to GCAUCAACUUUGUGCAUGATT against PLTP, for which the median seed-adjusted z-score was 1.09 (active). Consider CAUCAGAUCUUGAUCAGUUTT against NKTR, for which the median seed-adjusted z-score was -1.1 (active). Under ACAGGCCUGUGAAACCCUATT against PEX5 stands -0.0414 (inactive); under CCGUAUGUUUUGCUGCAAATT against ABCC4, -1.66 (active).

On to GCAACUUGUGAAUCUAGGATT against VCAM1, for which the median seed-adjusted z-score was 0.19 (inactive). Next, CUACCAGCCCUACACCAUUTT against CCL1: 0.537 (inactive); CCCUCCAUGGAAUAGAAUATT against FCER1A: -0.0293 (inactive). Consider GGAUCCUUACUUCUUGUCATT against COQ2, for which the median seed-adjusted z-score was -0.0121 (inactive). With AGCUCUUAUUAGCUGCAUATT against MS4A7, the median seed-adjusted z-score was 0.0794 (inactive).

For CAUUCAGCUUGUCACGUCATT against THOC4, the median seed-adjusted z-score is -1.54 (active). For GAAUGAGGUUGACUUCUAUTT against CASQ2, the median seed-adjusted z-score was 0.4 (inactive). GUUGUUCCUUUGUAUCCAATT against DHX32: the median seed-adjusted z-score was -0.12 (inactive). Consider GUCAUCAACGGAAACAUAATT against EIF3G, for which the median seed-adjusted z-score was -0.198 (inactive). Take GUUUCUGAUUUAAUAGACATT against ZNF781: the median seed-adjusted z-score is 0.0307 (inactive). As to GAUUUUAGCACUACAACAATT against ZNF664, the median seed-adjusted z-score is 1.08 (active). Regarding GGAGAUACCUGGUCUCUUUTT against ADAM21, the median seed-adjusted z-score is 0 (inactive). Next, AAGGUAAAAUUGAAGAGUUTT against SERPINB9: 0 (inactive); GACUUUCACAGUUCACCGATT against KCTD3: 0.603 (inactive); GAUACUCAGAAGUUGAUAATT against MYSM1: -0.116 (inactive). For GGACUGCUUCAUAUACUGATT against GLT8D1, the median seed-adjusted z-score was 1.22 (active). On to CCCAAUAUGUGCGGAUUAATT against DSC3, for which the median seed-adjusted z-score was 0.18 (inactive). CAGAUUGUCUGAUUCGAUUTT against TRIP11: the median seed-adjusted z-score was 0.333 (inactive). Next, CGUAUAGUCAAAGCUCAAATT against ZNF24: 0.388 (inactive). On to GGAACUGUUUUUACAAGCATT against MKRN1, for which the median seed-adjusted z-score was -0.496 (inactive). Turning to GGUUAGCUUAUGUUACAUATT against E2F3, the median seed-adjusted z-score was -0.215 (inactive). As for GGGAGGACCUGAACAAGAATT against TAOK2, the median seed-adjusted z-score is 0.28 (inactive). As to CGACAUCAGCUGAUAAUCATT against NPY1R, the median seed-adjusted z-score was 0.76 (inactive). For GCACUAUCCAGUUUGUGGATT against TUBA3E, the median seed-adjusted z-score is -0.35 (inactive). As for GAACUAUCAGAGCAGUUUUTT against LONP2, the median seed-adjusted z-score was 1.52 (active). As for GCGAUGAUGUGGAACCUUATT against TBC1D9, the median seed-adjusted z-score was -0.0473 (inactive). Take CCACUCUCAUUGUGACUGATT against DDX54: the median seed-adjusted z-score is 0 (inactive). As to CAUAUGAUCCAGACAAGAATT against ZNF425, the median seed-adjusted z-score was 0.0841 (inactive). On to GCAUCUGCUGUAUCGAUGATT against MCM4, for which the median seed-adjusted z-score is 0.0057 (inactive). For the sequence GGUUGUAACUGCAAGAUCATT against TIMP3, the median seed-adjusted z-score was -1.05 (active). Under GGAUCAACCGCUGCUUGAATT against HELT stands -0.192 (inactive); under GAGAUAUUUGAGUCGUUAATT against GBP7, 0 (inactive). As to GGAACAUUUUUGACGGAUUTT against SCN8A, the median seed-adjusted z-score was 0 (inactive). With GACUAGUACUUACGGCUUUTT against RBM15, the median seed-adjusted z-score was -0.409 (inactive).

On to CCGGAGAAGUUCAACAGCATT against DGKA, for which the median seed-adjusted z-score is -1.36 (active). Consider GAGCUAUGGUUACACGGUUTT against GABRQ, for which the median seed-adjusted z-score was -0.54 (inactive). For the sequence AGAUGAAUCUGGAAUCGGUTT against LCN1, the median seed-adjusted z-score was 0.0607 (inactive). In the case of GAACUGCACCAAAGAAACATT against AKTIP, the median seed-adjusted z-score was -0.194 (inactive). Under CACUCGUUCCGGUUCCUUUTT against ZNF439 stands -0.26 (inactive); under GGACCAUCCAGCUUCUGGATT against GALE, -0.153 (inactive). Take CAAACCUAACUAUACAUAATT against ZNF107: the median seed-adjusted z-score is 0.0761 (inactive). Next, GCUGCUUCAGACUACCAAATT against TXNDC9: -0.176 (inactive); CAACCUUCCUCGGACUAAUTT against SLC26A2: -1.25 (active). Turning to UGACAUCCGUGACCUCUAATT against LHX9, the median seed-adjusted z-score is 0.157 (inactive).

For the sequence CUACUAUUCAGAGACAACATT against GPR3, the median seed-adjusted z-score was 0 (inactive). Under AGAUGGUCCAAGAUCCAGATT against CHRM4 stands -0.856 (inactive). Regarding CGAAGUUCACUAUCGAACATT against DNAH11, the median seed-adjusted z-score is 0.104 (inactive).

For the sequence GGGUAAUUGGAACAUGUUUTT against RCN3, the median seed-adjusted z-score was -2.44 (active). Turning to ACUGGACAGUGGUAUCAGATT against UBASH3A, the median seed-adjusted z-score was -1.1 (active). Next, GGGACAUGGGAAUGCAAUATT against MSR1: 0.0743 (inactive). Next, GUGACUCCGUGUAUACUUATT against GCA: -0.162 (inactive).

For the sequence GGAGUUUGUUUGCAAGUAUTT against RREB1, the median seed-adjusted z-score is -0.414 (inactive).

Consider CCAAGGUUUUGGAUAGCAATT against RHBDL2, for which the median seed-adjusted z-score was 0.0701 (inactive). Consider GCACAUAAGGAGGCGAUUATT against WDR33, for which the median seed-adjusted z-score was 3.27 (active). Next, AGCUCACGCUGUGCAUGUGTT against TREX2: -0.918 (inactive); GAACGAGUCCUUUACUACATT against GFM1: -0.0641 (inactive). As to GGCUGUGCAUAAACGAGAATT against GTF2E1, the median seed-adjusted z-score was 1.76 (active). For the sequence GCAGCUAUCUCUGUACAGATT against MAPK8IP3, the median seed-adjusted z-score was 0.734 (inactive).

GAUCCACCUGAGACAGAAATT against EGR2: the median seed-adjusted z-score was -0.37 (inactive).

Turning to GGAUCCGAGAGUCACCCAATT against LLGL1, the median seed-adjusted z-score is -1.13 (active). As to GACCUUCCACAGUACAUCATT against MAST3, the median seed-adjusted z-score is -0.642 (inactive).

Regarding GGAAAGCUCUUCGUCUGGATT against IFIT5, the median seed-adjusted z-score is 0 (inactive). Take CCCUGGUAGUCAAAAACGATT against PHKB: the median seed-adjusted z-score was -0.142 (inactive). On to GAACAACCCUAACCCAAGATT against ITGAM, for which the median seed-adjusted z-score is -1.56 (active).

GAGGUUUUAUAUAACCGAUTT against SMC6: the median seed-adjusted z-score is 0.227 (inactive). As for CGAGAAAUUGCACAACCGATT against NACC1, the median seed-adjusted z-score was 1.59 (active). Regarding CGUUAUGCCUGGUCUCCUATT against SPPL3, the median seed-adjusted z-score was 0.652 (inactive).

For CGCCGACUCUAUUCAUGCATT against RAB22A, the median seed-adjusted z-score is 0.321 (inactive).

In the case of CCACGUCUCUGGAGAGUUUTT against ALAD, the median seed-adjusted z-score is 0.0952 (inactive). Next, GCACUUGUAAGAACUGGUATT against POSTN: -0.45 (inactive); AAAAGACCGUCAACCCUUATT against A2BP1: 1.17 (active); CAAGAUCAAGAGUUCCUGATT against CYP2B6: 0.454 (inactive). Next, GAAGAAACUUGUGAACGAATT against MX1: -1.49 (active).

Consider GGAACCUACCUGACUAAGATT against ARL9, for which the median seed-adjusted z-score is 0.98 (inactive). For the sequence GGCAGAGCCUGACCACUUUTT against LOC100137047-PLA2G4B, the median seed-adjusted z-score is -0.022 (inactive).

For CAGCAGUACCGACAGAAGATT against ATAD3B, the median seed-adjusted z-score was -0.624 (inactive).

With CGAGUGGACCUACGAGGAATT against ARID3C, the median seed-adjusted z-score is -1.32 (active). Regarding AGAAUGUCUUGAUUGUGGATT against HPRT1, the median seed-adjusted z-score was -0.0463 (inactive). Under AGUUAUUGCUACUUCAGAATT against CX3CR1 stands -0.292 (inactive).

The record behind these values is PubChem BioAssay AID1347426 (Functional Genomics Laboratory (NCATS/FGL), 2020).
